From publication PMC5700166
Where a chain is given by its changes, count along the chain named.

Tests used:
Assay in all cases: protein-binding microarray (PBM); PBM: ~300 nM protein, 6 mM HEPES pH 7.8, 80 mM KCl, 0.5 mM EDTA, 0.5 mM EGTA, 6% glycerol, 35 ng/ul poly-dIdC, 1% milk, 1 h, room temperature; Ap Aiptasia and Nv Nematostella (sea anemones) / Co Capsaspora / Aq Amphimedon (sponge) / Dm Drosophila / Hu human; RHD is the Rel homology domain; high values mean tight binding
Conditions in all cases: dsDNA, one strand shown
[1] = target: T1, GST-Ap-NF-kB RHD (Exaiptasia pallida (Aiptasia), UniProt A0A913YAJ5 2-422)
T1 sequence: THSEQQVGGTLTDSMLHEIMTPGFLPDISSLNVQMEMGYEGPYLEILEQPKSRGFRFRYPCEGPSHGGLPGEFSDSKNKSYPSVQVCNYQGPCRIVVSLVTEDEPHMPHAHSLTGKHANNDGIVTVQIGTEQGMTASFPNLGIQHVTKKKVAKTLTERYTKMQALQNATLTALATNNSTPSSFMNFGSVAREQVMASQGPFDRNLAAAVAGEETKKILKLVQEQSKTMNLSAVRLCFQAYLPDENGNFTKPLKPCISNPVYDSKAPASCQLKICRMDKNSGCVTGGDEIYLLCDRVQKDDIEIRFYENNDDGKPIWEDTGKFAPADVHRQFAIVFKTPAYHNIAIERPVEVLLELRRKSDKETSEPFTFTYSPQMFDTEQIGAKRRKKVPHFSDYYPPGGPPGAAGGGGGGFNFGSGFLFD

[2] = target: T2, GST-Nv-NF-kB (Cys allele) (Nematostella vectensis, UniProt E5G601 2-411)
T2 sequence: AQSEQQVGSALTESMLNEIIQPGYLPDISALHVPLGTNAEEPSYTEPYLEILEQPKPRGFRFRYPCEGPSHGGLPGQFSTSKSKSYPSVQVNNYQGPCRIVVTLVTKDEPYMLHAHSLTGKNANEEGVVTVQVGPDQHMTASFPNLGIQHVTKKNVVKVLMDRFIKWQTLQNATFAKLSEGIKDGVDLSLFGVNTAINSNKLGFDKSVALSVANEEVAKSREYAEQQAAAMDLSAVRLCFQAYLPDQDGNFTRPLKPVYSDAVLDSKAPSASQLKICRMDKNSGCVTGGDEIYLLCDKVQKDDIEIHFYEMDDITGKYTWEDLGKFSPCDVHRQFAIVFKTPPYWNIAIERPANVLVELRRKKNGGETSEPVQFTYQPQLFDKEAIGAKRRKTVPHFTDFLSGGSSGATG

[3] = target: T3, GST-Nv-NF-kB (Ser allele) (Nematostella vectensis, UniProt A7UNT2 2-411)
T3 sequence: T2 sequence with Q21R, C66S, S207N, E215Q, V217A, E225K, A268E, D399E

[4] = target: T4, GST-Co-NF-kB (Capsaspora owczarzaki, UniProt F1ARL5 200-546)
T4 sequence: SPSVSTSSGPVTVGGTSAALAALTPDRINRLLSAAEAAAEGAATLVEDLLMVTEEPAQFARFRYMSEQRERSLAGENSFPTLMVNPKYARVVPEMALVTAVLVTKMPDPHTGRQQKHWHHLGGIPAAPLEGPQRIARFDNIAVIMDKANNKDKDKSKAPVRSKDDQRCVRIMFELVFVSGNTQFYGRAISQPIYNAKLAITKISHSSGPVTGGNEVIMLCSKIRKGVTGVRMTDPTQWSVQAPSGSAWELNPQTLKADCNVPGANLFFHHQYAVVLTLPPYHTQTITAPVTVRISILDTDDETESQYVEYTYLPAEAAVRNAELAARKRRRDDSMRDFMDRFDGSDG

[5] = target: T5, GST-Dm-Relish (Drosophila melanogaster, UniProt Q94527 99-473)
T5 sequence: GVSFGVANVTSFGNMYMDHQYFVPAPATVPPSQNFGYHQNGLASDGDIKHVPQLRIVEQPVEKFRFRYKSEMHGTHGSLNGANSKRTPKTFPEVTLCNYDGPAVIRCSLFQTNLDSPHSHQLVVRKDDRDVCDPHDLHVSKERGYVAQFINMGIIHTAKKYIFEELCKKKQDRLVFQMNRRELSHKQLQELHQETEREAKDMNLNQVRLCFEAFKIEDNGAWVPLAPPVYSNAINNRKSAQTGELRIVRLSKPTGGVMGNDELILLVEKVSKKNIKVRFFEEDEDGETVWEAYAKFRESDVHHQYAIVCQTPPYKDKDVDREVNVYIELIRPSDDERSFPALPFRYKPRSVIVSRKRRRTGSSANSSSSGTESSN

[6] = target: T6, GST-Aq-NF-kB (Amphimedon queenslandica, UniProt A9Y5G7 2-389)
T6 sequence: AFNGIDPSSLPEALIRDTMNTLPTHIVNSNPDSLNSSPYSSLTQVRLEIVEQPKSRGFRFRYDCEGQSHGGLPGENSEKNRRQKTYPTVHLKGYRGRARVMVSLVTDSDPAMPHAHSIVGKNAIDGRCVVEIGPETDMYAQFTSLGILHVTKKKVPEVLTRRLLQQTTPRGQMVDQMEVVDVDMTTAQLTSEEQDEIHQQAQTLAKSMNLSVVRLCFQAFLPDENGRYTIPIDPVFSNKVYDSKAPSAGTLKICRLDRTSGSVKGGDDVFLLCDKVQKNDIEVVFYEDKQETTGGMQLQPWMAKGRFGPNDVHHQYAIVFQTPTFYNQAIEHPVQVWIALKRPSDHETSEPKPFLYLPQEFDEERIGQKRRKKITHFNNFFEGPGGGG

[7] = target: GST-Hu-p50 (Homo sapiens, UniProt P19838 7-356)
Sequence of GST-Hu-p50 (P19838 7-356): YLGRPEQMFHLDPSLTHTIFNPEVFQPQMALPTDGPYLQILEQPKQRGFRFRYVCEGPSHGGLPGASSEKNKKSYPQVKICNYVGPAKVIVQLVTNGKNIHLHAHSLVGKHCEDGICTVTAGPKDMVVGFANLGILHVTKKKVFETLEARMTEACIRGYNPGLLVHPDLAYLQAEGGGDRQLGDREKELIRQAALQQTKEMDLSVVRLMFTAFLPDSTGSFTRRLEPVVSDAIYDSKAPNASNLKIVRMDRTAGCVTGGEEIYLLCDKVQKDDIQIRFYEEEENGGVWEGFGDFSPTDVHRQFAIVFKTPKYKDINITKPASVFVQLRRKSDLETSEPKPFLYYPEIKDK

| Sequence | binding signal [1] | binding signal [2] | binding signal [3] | binding signal [4] | binding signal [5] | binding signal [6] | binding signal [7] |
| --- | --- | --- | --- | --- | --- | --- | --- |
| CCGATTAACATCAGGGAAATTTATGATGTTAATCGGGTCTTGATTCGCTTGACGCTGCTG | 5.86 z-score | 8.28 z-score | 7.67 z-score | 5.84 z-score | 4.1 z-score | 7.49 z-score | 5.55 z-score |
| CCGATTAACATCAGGGGATGAACTGATGTTAATCGGGTCTTGATTCGCTTGACGCTGCTG | 2.44 z-score | 3.65 z-score | 4.24 z-score | 3.23 z-score | 7.62 z-score | 3.73 z-score | 2.94 z-score |
| CCGATTAACATCAGAAATCCCCATGATGTTAATCGGGTCTTGATTCGCTTGACGCTGCTG | 8.63 z-score | 9.17 z-score | 9.84 z-score | 4.52 z-score | 8.03 z-score | 6.3 z-score | 6.99 z-score |
| CCGATTAACATCAAAAAGTCCCTTGATGTTAATCGGGTCTTGATTCGCTTGACGCTGCTG | 7.48 z-score | 10.3 z-score | 9.76 z-score | 1.63 z-score | 8.86 z-score | 8.25 z-score | 6.97 z-score |
| CCGATTAACATCAGGGGACTACCTGATGTTAATCGGGTCTTGATTCGCTTGACGCTGCTG | 7.56 z-score | 5.88 z-score | 4.89 z-score | 2.47 z-score | 7.3 z-score | 7.36 z-score | 4.79 z-score |
| CCGATTAACATCAGGAATCCCCATGATGTTAATCGGGTCTTGATTCGCTTGACGCTGCTG | 8.61 z-score | 8.08 z-score | 7.76 z-score | 3.4 z-score | 9.13 z-score | 6.35 z-score | 6.22 z-score |
